A selection: hits, their analogues and other compounds. The true share with any hit is near 4.3%.
Peg3 prom inh: Peg3 promoter activity inhibition. HeLa PEG-Prom luciferase reporter, luminescence, overnight. inhibition, % at 20 µM. 360,000 tested, 1.7% active. AID 588405;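 active = inhibition of at least 50% at 20 µM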
HIF-2a inh: inhibitors of HIF-2a; AID 624352; 786-0 RCC cells HIF-2a reporter, luciferase luminescence, overnight; inhibition, % at 18.8 µM; 360,000 tested, 0.72% active;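 active = inhibition of the luminescence signal of 40% or more relative to plate controls, in a single-dose primary screen at 18.75 µM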
MITF TRPM1 inh: MITF TRPM1 promoter inhibition in SK-MEL-5 cells. AID 488899. SK-MEL-5 TRPM1 promoter luciferase, 24 h. inhibition, % at 12.5 µM. 330,000 tested, 0.83% active;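 active = mean inhibition across replicates of 60% or more, whatever share of single replicates reaches that level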
KKLEB cytotox: counter-screen for CF NF-kB inhibitors: cytotoxicity | KKLEB CF airway cells viability, ATPlite luminescence, overnight; hits give low values; cells stimulated with P. aeruginosa culture filtrate | 360,000 tested, 0.36% active | AID 602141 | activity change (cytotoxicity), % at 5 µM;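 active = corrected activity change at or below -50% at 5 µM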
CF NFkB block: inhibitors of cystic fibrosis induced NF-kB; KKLEB NF-kB-GFP reporter, PAF-induced, GFP fluorescence overnight; inhibition, % at 5 µM; 360,000 tested, 0.86% active;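 active = at least 50% inhibition at 5 µM, scaled per plate between neutral and stimulator controls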;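 also: PAF is a Pseudomonas aeruginosa culture filtrate used as stimulus; plate controls were PAF-stimulated DMSO wells for no effect and unstimulated DMSO wells for full effect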
CHOP inh: inhibitors of CHOP induction in ER stress response | inhibition, % at 10 µM | 220,000 tested, 3.8% active | CHO-K1 CHOP-promoter luciferase, tunicamycin-induced, 15-18 h;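 active = compounds that reduced the stress-induced luciferase reporter signal by more than about 70% of percent inhibition, limit read from the data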;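 also: 0% = tunicamycin plus vehicle and 100% = wells without tunicamycin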
* = called active by the depositor.

How did CCCCc1ccc(NC(=S)NCc2cccs2)cc1 do in these assays?
Peg3 prom inh: -41.9; HIF-2a inh: -65.0; MITF TRPM1 inh: -5.4; KKLEB cytotox: 1.1; CF NFkB block: -19.8; CHOP inh: 85.2*

What do the screens show for `COc1ccccc1OCC(=O)N/N=C/C=C/c1ccc([N+](=O)[O-])o1`?
Peg3 prom inh: -21.0; HIF-2a inh: -4.1; MITF TRPM1 inh: 75.6*; KKLEB cytotox: 0.0; CF NFkB block: -3.7; CHOP inh: 7.3

Results for CC1=NN(c2ccc(C)cc2)C(=O)/C1=C/c1ccc(-c2cc([N+](=O)[O-])ccc2O)o1 ?
Peg3 prom inh: 17.3; HIF-2a inh: -13.5; MITF TRPM1 inh: 5.5; KKLEB cytotox: -41.3; CF NFkB block: 54.1*

Results for COc1cc2c(cc1NC(=O)Nc1cccc(C)c1)oc1ccccc12 ?
Peg3 prom inh: -10.6; HIF-2a inh: -21.0; MITF TRPM1 inh: -20.1; KKLEB cytotox: 5.2; CF NFkB block: -5.4; CHOP inh: 89.5*

Results for CCN(CC(=O)Nc1ccccc1Br)C1CCCCC1 ?
Peg3 prom inh: 1.5; HIF-2a inh: 0.2; MITF TRPM1 inh: -2.9; KKLEB cytotox: 1.7; CF NFkB block: 5.3; CHOP inh: 72.6*

What do the screens show for `COc1ccc(/C(C)=N/OCC(=O)N=Nc2c(O)[nH]c3ccc(Br)cc23)cc1`?
Peg3 prom inh: 3.0; HIF-2a inh: -10.0; MITF TRPM1 inh: -3.4; KKLEB cytotox: -52.7*; CF NFkB block: 46.6; CHOP inh: -13.2

How did COc1ccc(-c2nc(N)ncc2Oc2ccccc2Br)c(O)c1 do in these assays?
Peg3 prom inh: 20.9; HIF-2a inh: 27.9; MITF TRPM1 inh: -16.6; KKLEB cytotox: -16.9; CF NFkB block: 29.2; CHOP inh: 87.7*

Results for COC(=O)[C@@]1(C)[C@H]2C(=O)N(Cc3ccccc3)C(=O)[C@H]2[C@H]2CN=C(SCc3ccc(C#N)cc3)N21 ?
Peg3 prom inh: 3.7; HIF-2a inh: 10.3; MITF TRPM1 inh: -4.5; KKLEB cytotox: -0.2; CF NFkB block: -12.0

What do the screens show for `c1ccc(CNCCCn2cnc3c(OCc4ccccc4)ncnc32)cc1`?
Peg3 prom inh: -22.1; HIF-2a inh: -24.0; MITF TRPM1 inh: -8.6; KKLEB cytotox: 6.5; CF NFkB block: -7.0

How did O=C(OCc1nnc(-c2ccc(Cl)cc2)o1)c1ccc(O)cc1 do in these assays?
Peg3 prom inh: -63.9; HIF-2a inh: -97.1; MITF TRPM1 inh: -12.4; KKLEB cytotox: 1.8; CF NFkB block: 4.5; CHOP inh: 20.3

How did CC(SCc1ccccc1)C(=O)Nc1ccc(F)cc1 (configuration not stated) do in these assays?
Peg3 prom inh: -23.9; HIF-2a inh: -41.7; MITF TRPM1 inh: -2.4; KKLEB cytotox: 10.5; CF NFkB block: 5.6; CHOP inh: 5.5

Results for COc1cccc(Oc2cnc(N)nc2-c2ccc(OC)cc2O)c1 ?
Peg3 prom inh: 30.4; HIF-2a inh: 10.0; MITF TRPM1 inh: 11.7; KKLEB cytotox: -14.5; CF NFkB block: 31.0

How did COc1ccc(C(C)(NC(C)=O)c2nc(-c3cccc(NC(C)=O)c3)cs2)cc1 (configuration not stated) do in these assays?
Peg3 prom inh: 6.6; HIF-2a inh: 5.8; KKLEB cytotox: 12.5; CF NFkB block: -2.1

Results for CCCN(CCC)S(=O)(=O)c1ccc(NC(=O)Cc2cccs2)cc1 ?
Peg3 prom inh: 29.1; HIF-2a inh: 17.0; MITF TRPM1 inh: -4.9; KKLEB cytotox: 2.5; CF NFkB block: 3.1; CHOP inh: 60.5

How did CCn1c(C)nc2cc(C(=O)N/N=C(\C)c3ccccc3O)ccc21 do in these assays?
Peg3 prom inh: -228.3; HIF-2a inh: -264.4; MITF TRPM1 inh: -82.7; KKLEB cytotox: 0.2; CF NFkB block: -4.1; CHOP inh: -10.6

What do the screens show for `OC(COCC(F)(F)C(F)(F)C(F)(F)C(F)F)Cn1c2ccc(Cl)cc2c2cc(Cl)ccc21` (configuration not stated)?
Peg3 prom inh: 63.2*; HIF-2a inh: -7.4; MITF TRPM1 inh: 2.3; KKLEB cytotox: -17.4; CF NFkB block: 46.4; CHOP inh: 59.6

How did C[C@]12CC[C@@H]3c4ccc(O)cc4[C@@H](O)C[C@H]3[C@@H]1CC[C@@H]2O do in these assays?
CHOP inh: 8.3

Compound activity as filed in PubChem.
